PubChem BioAssay
Active and inactive are the calls of the source. Unless noted, how the calls were made is not given here.

What was measured:
[1] = resazurin metabolic signal in HepG2 cells – cell-based, resazurin fluorescence, 24 h, PK04 Diversity Set, profiling panel (AID 1172); details: HepG2 viability, higher = more signal; further: test concentration not given here
[2] = budding yeast growth changes without added modifier – OD600, strain BY4716, 24 h, basal condition, primary screen (AID 1173); details: S. cerevisiae BY4716 growth, OD600, 24 h; higher = more signal, called active from +8 up or from −8 down
[3] = viability profiling in MM1S myeloma cells – cell-based, resazurin fluorescence, basal, 24 h, PK04 Diversity Set, profiling panel (AID 1174); details: higher = more signal, called active from +8 up or from −8 down;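 further: MM1S multiple myeloma cell line; test concentration not given here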
[4] = molecular target: Dihydroorotate dehydrogenase (quinone), mitochondrial (Plasmodium falciparum (isolate 3D7)) (UniProt Q08210); assay: inhibition of P. falciparum DHODH – biochemical, C-terminal His tag, absorbance 600 nm, primary screen (AID 1175); details: PfDHODH enzyme, DCIP absorbance 600 nm; higher = more signal, called active from +8 up or from −8 down;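 further: recombinant parasite enzyme with a five histidine tag at its C terminus; test concentration not given here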
Sequence of Dihydroorotate dehydrogenase (quinone), mitochondrial (Plasmodium falciparum (isolate 3D7)) (Q08210 whole entry, looked up): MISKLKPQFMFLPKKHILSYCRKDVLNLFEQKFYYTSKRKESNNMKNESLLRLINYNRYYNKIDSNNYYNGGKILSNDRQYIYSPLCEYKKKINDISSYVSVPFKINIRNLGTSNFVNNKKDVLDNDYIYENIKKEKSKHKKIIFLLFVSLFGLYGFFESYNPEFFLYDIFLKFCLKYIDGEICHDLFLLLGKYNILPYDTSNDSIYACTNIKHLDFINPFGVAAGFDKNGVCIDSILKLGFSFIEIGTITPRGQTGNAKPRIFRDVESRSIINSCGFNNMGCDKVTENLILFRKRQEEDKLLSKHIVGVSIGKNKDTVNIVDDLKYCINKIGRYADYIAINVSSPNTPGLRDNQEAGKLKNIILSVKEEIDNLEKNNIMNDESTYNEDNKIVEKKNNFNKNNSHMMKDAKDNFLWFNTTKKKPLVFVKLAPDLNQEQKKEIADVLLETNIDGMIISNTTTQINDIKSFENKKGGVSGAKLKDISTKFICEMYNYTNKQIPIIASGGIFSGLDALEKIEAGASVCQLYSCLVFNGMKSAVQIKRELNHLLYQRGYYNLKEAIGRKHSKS

[5] = inhibition of PAO1 biofilm formation – strain PAO1, LB-PBS medium, absorbance 600 nm, primary screen (AID 1176); further: test concentration not given here; details: P. aeruginosa PAO1 growth/biofilm, A600, 12 h; higher = more signal
[6] = growth modulation of vineyard yeast isolate – strain RM11-1a, OD600, basal, 24 h, primary screen (AID 1177);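 further: cultures grown under basal conditions with no added stressor; test concentration not given here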; details: S. cerevisiae RM11-1a growth, OD600, 24 h; higher = more signal, called active from +8 up or from −8 down
[7] = growth of efflux-deficient E. coli DRC39 – strain DRC39, OD650, 24 h, E. coli filamentation inducers, primary screen (AID 1178);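 further: growth measured as culture turbidity by optical density at 650 nm; test concentration not given here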; details: E. coli DRC39 acrAB, higher = more signal, called active from +8 up or from −8 down
[8] = growth of efflux-deficient E. coli DRC39 – strain DRC39, OD650, 48 h, E. coli filamentation inducers, primary screen (AID 1179);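 further: screen aims at cell division blockers that make cells filament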; details: E. coli DRC39 delta-acrAB growth, higher = more signal, called active from +8 up or from −8 down
[9] = viability profiling in RPMI8226 myeloma cells – cell-based, resazurin fluorescence, basal, 24 h, PK04 Diversity Set, profiling panel (AID 1180); details: higher = more signal;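 further: RPMI8826 multiple myeloma cell line at 5000 cells per well; test concentration not given here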
[10] = molecular target: E3 ubiquitin-protein ligase XIAP (Homo sapiens) (UniProt P98170); assay: small molecules binding XIAP protein – biophysical, small-molecule microarray, fluorescence 635 nm, primary screen (AID 1181); details: higher = more signal;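 further: score merges 667 nm emission and signal to noise over triplicate slides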
Sequence of E3 ubiquitin-protein ligase XIAP (Homo sapiens) (P98170 whole entry, looked up): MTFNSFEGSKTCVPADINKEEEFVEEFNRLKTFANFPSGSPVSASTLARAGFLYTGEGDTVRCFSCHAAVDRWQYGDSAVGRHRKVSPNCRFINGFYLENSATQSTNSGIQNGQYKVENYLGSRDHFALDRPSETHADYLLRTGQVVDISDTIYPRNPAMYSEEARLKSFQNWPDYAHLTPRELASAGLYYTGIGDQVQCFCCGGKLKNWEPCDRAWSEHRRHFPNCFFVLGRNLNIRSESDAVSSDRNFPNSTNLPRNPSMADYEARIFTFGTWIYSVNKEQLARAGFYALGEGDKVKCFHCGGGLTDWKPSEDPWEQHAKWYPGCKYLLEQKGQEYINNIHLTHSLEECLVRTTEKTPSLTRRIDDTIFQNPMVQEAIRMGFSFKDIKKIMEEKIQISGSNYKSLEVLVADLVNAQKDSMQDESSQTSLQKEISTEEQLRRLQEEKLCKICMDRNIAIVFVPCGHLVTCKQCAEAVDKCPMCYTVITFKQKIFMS

| SMILES | z-score [1] | z-score [2] | z-score [3] | composite z-score [4] | z-score [5] | z-score [6] | z-score [7] | z-score [8] | z-score [9] | composite z-score [10] |
| --- | --- | --- | --- | --- | --- | --- | --- | --- | --- | --- |
| COC(=O)C1=CC(CCCO)=CC(c2ccc(CN3CCCC3)cc2)N(Cc2cccc(OC(F)(F)F)c2)C=C1C(=O)OC (stereo not given) | -0.721 | -1.54 (inactive) | -0.728 (inactive) | -2.65 (inactive) | -0.407 (inactive) | -0.287 (inactive) | 0.509 (inactive) | 0.701 (inactive) | -0.529 | 0.166 |
| CC(c1ccccc1)C(O)C1C=CC2C(=O)N(C)C(=O)C2N1Nc1ccccc1 (stereo not given) | -0.705 | -0.0181 (inactive) | -1.27 (inactive) | -0.475 (inactive) | 0.944 (inactive) | -0.0455 (inactive) | -1.12 (inactive) | -0.374 (inactive) | -1.1 | -0.0654 |
| CC(C)NC(=O)[C@@]1(c2ccc([N+](=O)[O-])cc2)CC(=O)N(C2CCCCC2)[C@@H]1c1ccc(CO)cc1 | 1.2 | 0.178 (inactive) | 1.16 (inactive) | 1 (inactive) | -0.0249 (inactive) | 0.852 (inactive) | 0.389 (inactive) | 1.29 (inactive) | 0.367 | 0.112 |
| CC(CO)N1C(=O)[C@@H]2[C@H]3C(=O)OCC=C[C@H]3OC23C=CCN(Cn2nnc4ccccc42)C(=O)[C@@H]13 (stereo not given in full) | -0.628 | 0.0199 (inactive) | -0.124 (inactive) | 0.29 (inactive) | -0.0558 (inactive) | -1.27 (inactive) | -0.11 (inactive) | -0.331 (inactive) | -0.35 | -0.334 |
| COC(=O)[C@@]1(Cc2ccc(OC)cc2)[C@H]2c3cc(C(=O)N4CCCC4)n(CCc4c[nH]c5ccc(O)cc45)c3C[C@H]2CN1C(=O)c1ccccc1 | -0.553 | 0.532 (inactive) | -0.56 (inactive) | -0.402 (inactive) | 0.411 (inactive) | 0.7 (inactive) | 0.23 (inactive) | 0.288 (inactive) | -0.377 | 0.0401 |
| NC(=O)[C@@]1(Cc2ccccc2)COC(c2ccc(OCCCO)cc2)=N1 | -0.101 | 0.539 (inactive) | 0.153 (inactive) | 1.86 (inactive) | -0.0304 (inactive) | 1.58 (inactive) | 2.1 (inactive) | 0.595 (inactive) | -0.0366 | -0.0559 |
| CC(C)[Si](C#CCCCC#N)(O[C@H](c1ccccc1)c1cn(Cc2ccccc2)nn1)C(C)C | -0.538 | -6.51 (inactive) | 0.118 (inactive) | -0.0054 (inactive) | 0.584 (inactive) | -0.431 (inactive) | -0.25 (inactive) | 0.0331 (inactive) | 0.424 | -0.0025 |
| [N-]=[N+]=NCc1ccccc1[C@H]1OC(c2ccc(OCCCO)cc2)=N[C@@]1(Cc1ccccc1N=[N+]=[N-])C(=O)NCC(O)CO (stereo not given in full) | -0.144 | -1.39 (inactive) | -0.898 (inactive) | -0.407 (inactive) | 0.758 (inactive) | 0.313 (inactive) | -0.0245 (inactive) | -0.188 (inactive) | -1.06 | 0.133 |
| Cc1ccc(N2C(=O)c3ccccc3[C@@H](C(=O)NCCCN(C)C)[C@@H]2c2ccc(CO)cc2)nc1 | 0.258 | -0.957 (inactive) | -0.252 (inactive) | -0.746 (inactive) | -0.397 (inactive) | -0.64 (inactive) | -0.152 (inactive) | 0.327 (inactive) | 0.262 | -0.102 |
| C#CCN([C@@H](Cc1ccccc1)C(=O)OC)[C@@H](/C=C/C1CC1)[C@H](O)Cc1ccccc1 | 0.454 | -0.0746 (inactive) | 1.4 (inactive) | -0.371 (inactive) | -0.189 (inactive) | 0.0421 (inactive) | -0.622 (inactive) | 0.03 (inactive) | 0.659 | -0.175 |
| [N-]=[N+]=Nc1ccccc1C[C@]1(C(=O)NCC(O)CO)COC(c2ccc(OCCCO)cc2)=N1 (stereo not given in full) | 0.586 | -0.226 (inactive) | 0.303 (inactive) | 1 (inactive) | 1.19 (inactive) | 1.73 (inactive) | 0.87 (inactive) | -0.155 (inactive) | 0.747 | 0.0449 |
| CCOC(=O)C[C@H]1[C@H](OC(=O)c2ccc(C(=O)c3ccccc3)cc2)[C@@H](NC(=O)C2CCCCC2)c2cc(OCCCO)ccc2N1C(=O)c1ccc2ccccc2n1 | 0.547 | -0.108 (inactive) | 0.491 (inactive) | -1.63 (inactive) | -0.312 (inactive) | 0.86 (inactive) | 0.297 (inactive) | 0.991 (inactive) | 0.0839 | -0.0141 |
| O=C1C2C=CC(C(O)c3ccco3)N(Nc3ccccc3F)C2C(=O)N1c1ccccc1 (stereo not given) | 0.162 | -0.258 (inactive) | -0.936 (inactive) | 0.334 (inactive) | 1.04 (inactive) | 0.101 (inactive) | -0.887 (inactive) | -0.921 (inactive) | -0.684 | 0.318 |
| C=CCNC(=O)[C@@H]1[C@H]2C(=O)O[C@H](c3ccccc3)[C@H](c3ccccc3)N2[C@H](c2ccccc2OCCO)[C@@]12C(=O)N(C(=O)OCCOC)c1ccc(C#CC3(O)CCCCCC3)cc12 | -0.405 | 0.605 (inactive) | -2.57 (inactive) | -1.91 (inactive) | 2.12 (inactive) | 0.766 (inactive) | 0.0265 (inactive) | -0.609 (inactive) | -3.27 | 0.133 |
| NC(=O)[C@H]1[C@@H]2C(=O)O[C@@H](c3ccccc3)[C@@H](c3ccccc3)N2[C@@H](c2ccc(OCCO)cc2)[C@]12C(=O)Nc1ccc(C#CCCO)cc12 | -0.0423 | 0.704 (inactive) | -0.245 (inactive) | -0.624 (inactive) | 0.35 (inactive) | 1.78 (inactive) | -0.0157 (inactive) | 0.0992 (inactive) | -0.169 | -0.0884 |
| COc1ccc([Si](C)(C)[C@H]2[C@H](CC(=O)N(CCO)Cc3ccccc3)O[C@@]3(C(=O)N(C)c4c(Br)cc(C)cc43)[C@@H]2C)cc1 | -1.86 | -2.5 (inactive) | -2.84 (inactive) | -0.474 (inactive) | 1.94 (inactive) | 0.257 (inactive) | 1.32 (inactive) | 0.677 (inactive) | -5.31 | 0.868 |
| NCCCCCCNC(=O)[C@@H]1C[C@@H]2C(=O)N[C@@H](CCCCN)C(=O)N2[C@@H]1c1ccc(O)cc1 | 0.0187 | 0.243 (inactive) | 0.681 (inactive) | -29.1 (active) | 2.5 (inactive) | -0.476 (inactive) | -0.273 (inactive) | -1.11 (inactive) | -0.354 | -0.28 |
| Cc1ccc(S[C@]2(C(=O)NCc3ccccc3)CC(=O)N(C3CCCCC3)[C@@H]2c2ccc(CO)cc2I)cc1 | -0.636 | -0.799 (inactive) | -1.82 (inactive) | -0.11 (inactive) | 0.82 (inactive) | -0.505 (inactive) | 0.509 (inactive) | 0.323 (inactive) | -2.24 | -0.0095 |
| COCCOC(=O)N1C(=O)[C@@]2(c3cc(C#CC4=CCCCC4)ccc31)[C@H](c1ccccc1OCCO)N1[C@H](c3ccccc3)[C@H](c3ccccc3)OC(=O)[C@H]1[C@@H]2C(=O)N1CCN(c2ncccn2)CC1 | 0.574 | 0.456 (inactive) | 0.411 (inactive) | -0.184 (inactive) | 1.56 (inactive) | 0.756 (inactive) | 0.259 (inactive) | -1.22 (inactive) | 0.0816 | -0.124 |
| CCCCC(CC)C(O)C1C=CC2C(=O)N(c3ccccc3)C(=O)C2N1Nc1ccccc1F (stereo not given) | 0.518 | 0.814 (inactive) | 0.888 (inactive) | 0.301 (inactive) | 0.657 (inactive) | 0.732 (inactive) | 0.207 (inactive) | 0.644 (inactive) | 0.767 | 0.0727 |
| CC[C@@H]1C=C(C(=O)O)[C@H](c2ccc(C#N)cc2)N1S(=O)(=O)c1ccc(C)cc1 | -0.835 | 0.965 (inactive) | -0.933 (inactive) | -1.93 (inactive) | -0.0601 (inactive) | -0.242 (inactive) | -0.266 (inactive) | -0.0211 (inactive) | -1.21 | 0.0153 |
| O[C@@H](Cc1ccccc1)[C@@H](/C=C/C1CC1)N(CC#Cc1ccccc1)Cc1ccccc1Br | 1.67 | 0.365 (inactive) | 1.14 (inactive) | 0.63 (inactive) | -0.59 (inactive) | 1.43 (inactive) | -0.419 (inactive) | -0.232 (inactive) | 2.14 | 0.339 |
| CCCC=C(CCC)[C@@H](NS(=O)(=O)CC12CCC(CC1=O)C2(C)C)c1ccc(C(=O)OC)cc1 (stereo not given in full) | 0.602 | 0.484 (inactive) | 0.16 (inactive) | -0.929 (inactive) | 0.756 (inactive) | -0.721 (inactive) | 0.0384 (inactive) | -0.572 (inactive) | -0.123 | -0.102 |
